The whole screen tested about 5,500 compounds, of which about 2,000 (36%) were called active. Roughly 18% stayed inconclusive and do not appear here. Rule as the data show it: active = normalized growth mostly below about 0.91 (no sharp cut-off); inconclusive = no clear call, values can overlap the other calls; inactive = mostly above about 0.92. This is one part of the list.
Test: chemical genetic growth profiling, strain panel (AID 1159580);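 also: tested at 20 µM; growth read once vehicle control cultures reached saturation at 30 °C; 1 = growth at the plate median or of vehicle wells; lower values mean less growth of the strain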
Details: growth OD
[1] = S. cerevisiae deletion strains, locus YDL101C, strain DUN1, stronger effect = lower value
[2] = S. cerevisiae deletion strains, locus YHR030C, strain SLT2, stronger effect = lower value

Measured: normalized growth

Cc1onc(-c2c(Cl)cccc2Cl)c1-c1nc(-c2ccc3c(c2)OCCO3)cs1
inactive: S. cerevisiae deletion strains, locus YAL013W, strain DEP1, stronger effect = lower value 1.01 | S. cerevisiae deletion strains, locus YBR229C, strain ROT2, stronger effect = lower value 1.01 | S. cerevisiae deletion strains, locus YCL061C, strain MRC1, stronger effect = lower value 1 | [1] 1.01 | S. cerevisiae deletion strains, locus YDR150W, strain NUM1, stronger effect = lower value 1.03 | S. cerevisiae deletion strains, locus YEL061C, strain CIN8, stronger effect = lower value 1.02 | S. cerevisiae deletion strains, locus YGR078C, strain PAC10, stronger effect = lower value 0.991 | [2] 0.998 | S. cerevisiae deletion strains, locus YHR087W, strain rtc3, stronger effect = lower value 1.01 | S. cerevisiae deletion strains, locus YJL187C, strain SWE1, stronger effect = lower value 1 | S. cerevisiae deletion strains, locus YJR043C, strain POL32, stronger effect = lower value 1.01 | S. cerevisiae deletion strains, locus YJR075W, strain HOC1, stronger effect = lower value 0.99 | S. cerevisiae deletion strains, locus YLR039C, strain RIC1, stronger effect = lower value 0.959 | S. cerevisiae deletion strains, locus YLR058C, strain SHM2 (second series), stronger effect = lower value 1.01 | S. cerevisiae deletion strains, locus YLR085C, strain ARP6, stronger effect = lower value 0.973 | S. cerevisiae deletion strains, locus YLR262C, strain YPT6, stronger effect = lower value 1 | S. cerevisiae deletion strains, locus YML094W, strain GIM5, stronger effect = lower value 0.991 | S. cerevisiae deletion strains, locus YMR219W, strain ESC1, stronger effect = lower value 1 | S. cerevisiae deletion strains, locus YMR263W, strain SAP30, stronger effect = lower value 0.993 | S. cerevisiae deletion strains, locus YMR307W, strain GAS1, stronger effect = lower value 0.946 | S. cerevisiae deletion strains, locus YNL153C, strain GIM3, stronger effect = lower value 0.997 | S. cerevisiae deletion strains, locus YNL298W, strain CLA4 (second series), stronger effect = lower value 0.987 | S. cerevisiae deletion strains, locus YNL322C, strain KRE1, stronger effect = lower value 1.02 | S. cerevisiae deletion strains, locus YNR030W, strain Alg12, stronger effect = lower value 1.02 | S. cerevisiae deletion strains, locus YOL006C, strain TOP1, stronger effect = lower value 0.999 | S. cerevisiae deletion strains, locus YPL055C, strain LGE1, stronger effect = lower value 1.04 | S. cerevisiae deletion strains, locus YPL241C, strain CIN2, stronger effect = lower value 1.02 | S. cerevisiae deletion strains, locus YPR135W, strain CTF4, stronger effect = lower value 0.934 | S. cerevisiae strains, strain wild type, stronger effect = lower value 1.01

Oc1c(Cl)cc(Cl)cc1C=Nc1nc(-c2ccc3ccccc3c2)cs1
inactive: S. cerevisiae deletion strains, locus YAR019C, strain CDC15, stronger effect = lower value 0.958 | S. cerevisiae deletion strains, locus YBL105C, strain PKC1, stronger effect = lower value 0.966 | S. cerevisiae deletion strains, locus YBR135W, strain CKS1, stronger effect = lower value 0.947 | S. cerevisiae deletion strains, locus YBR136W, strain MEC1, stronger effect = lower value 0.957 | S. cerevisiae deletion strains, locus YBR160W, strain CDC28, stronger effect = lower value 0.96 | S. cerevisiae deletion strains, locus YDL017W, strain CDC7, stronger effect = lower value 0.958 | S. cerevisiae deletion strains, locus YDL028C, strain MPS1, stronger effect = lower value 0.958 | [1] 0.962 | S. cerevisiae deletion strains, locus YDL108W, strain KIN28, stronger effect = lower value 0.959 | S. cerevisiae deletion strains, locus YDL132W, strain cdc53, stronger effect = lower value 0.971 | S. cerevisiae deletion strains, locus YDL214C, strain PRR2, stronger effect = lower value 0.793 | S. cerevisiae deletion strains, locus YDR052C, strain DBF4, stronger effect = lower value 0.969 | S. cerevisiae deletion strains, locus YDR054C, strain cdc34, stronger effect = lower value 0.957 | S. cerevisiae deletion strains, locus YDR226W, strain ADK1, stronger effect = lower value 0.966 | S. cerevisiae deletion strains, locus YDR477W, strain SNF1, stronger effect = lower value 0.802 | S. cerevisiae deletion strains, locus YER133W, strain GLC7, stronger effect = lower value 0.791 | S. cerevisiae deletion strains, locus YFL009W, strain cdc4, stronger effect = lower value 0.956 | S. cerevisiae deletion strains, locus YFL029C, strain CAK1, stronger effect = lower value 0.963 | S. cerevisiae deletion strains, locus YFR003C, strain YPI1, stronger effect = lower value 0.961 | S. cerevisiae deletion strains, locus YFR019W, strain FAB1, stronger effect = lower value 0.78 | S. cerevisiae deletion strains, locus YFR028C, strain CDC14, stronger effect = lower value 0.966 | S. cerevisiae deletion strains, locus YGR040W, strain KSS1, stronger effect = lower value 0.833 | S. cerevisiae deletion strains, locus YGR052W, strain FMP48, stronger effect = lower value 0.827 | S. cerevisiae deletion strains, locus YHR079C, strain IRE1, stronger effect = lower value 0.557 | S. cerevisiae deletion strains, locus YHR082C, strain KSP1, stronger effect = lower value 0.814 | S. cerevisiae deletion strains, locus YHR205W, strain SCH9, stronger effect = lower value 0.737 | S. cerevisiae deletion strains, locus YIL147C, strain SLN1, stronger effect = lower value 0.952 | S. cerevisiae deletion strains, locus YJL095W, strain BCK1, stronger effect = lower value 0.51 | S. cerevisiae deletion strains, locus YJL128C, strain PBS2, stronger effect = lower value 0.971 | S. cerevisiae deletion strains, locus YJR016C, strain ILV3, stronger effect = lower value 0.962 | S. cerevisiae deletion strains, locus YJR066W, strain TOR1 (second series), stronger effect = lower value 0.86 | S. cerevisiae deletion strains, locus YJR066W, strain TOR1, stronger effect = lower value 0.626 | S. cerevisiae deletion strains, locus YKL048C, strain ELM1, stronger effect = lower value 0.871 | S. cerevisiae deletion strains, locus YKL067W, strain YNK1, stronger effect = lower value 0.787 | S. cerevisiae deletion strains, locus YKL101W, strain HSL1, stronger effect = lower value 0.854 | S. cerevisiae deletion strains, locus YKL193C, strain SDS22, stronger effect = lower value 0.953 | S. cerevisiae deletion strains, locus YKL203C, strain TOR2, stronger effect = lower value 0.824 | S. cerevisiae deletion strains, locus YMR001C, strain CDC5, stronger effect = lower value 0.957 | S. cerevisiae deletion strains, locus YMR277W, strain FCP1, stronger effect = lower value 0.958 | S. cerevisiae deletion strains, locus YNL006W, strain LST8, stronger effect = lower value 0.96 | S. cerevisiae deletion strains, locus YNL161W, strain CBK1, stronger effect = lower value 0.965 | S. cerevisiae deletion strains, locus YNL183C, strain NPR1, stronger effect = lower value 0.72 | S. cerevisiae deletion strains, locus YNL207W, strain RIO2, stronger effect = lower value 0.959 | S. cerevisiae deletion strains, locus YNL222W, strain SSU72, stronger effect = lower value 0.961 | S. cerevisiae deletion strains, locus YNL307C, strain MCK1 (second series), stronger effect = lower value 0.757 | S. cerevisiae deletion strains, locus YOL078W, strain AVO1, stronger effect = lower value 0.957 | S. cerevisiae deletion strains, locus YOR119C, strain RIO1, stronger effect = lower value 0.855 | S. cerevisiae deletion strains, locus YOR231W, strain MKK1, stronger effect = lower value 0.623 | S. cerevisiae deletion strains, locus YOR329C, strain SCD5, stronger effect = lower value 0.963 | S. cerevisiae deletion strains, locus YPL031C, strain PHO85, stronger effect = lower value 0.809 | S. cerevisiae deletion strains, locus YPL153C, strain RAD53, stronger effect = lower value 0.768 | S. cerevisiae deletion strains, locus YPL204W, strain HRR25, stronger effect = lower value 0.766 | S. cerevisiae deletion strains, locus YPL209C, strain IPL1, stronger effect = lower value 0.954 | S. cerevisiae deletion strains, locus YPR025C, strain CCL1, stronger effect = lower value 0.962 | S. cerevisiae deletion strains, locus YPR106W, strain ISR1, stronger effect = lower value 0.973 | S. cerevisiae deletion strains, locus YPR111W, strain DBF20, stronger effect = lower value 0.949 | S. cerevisiae deletion strains, strain NNK1, stronger effect = lower value 0.964 | S. cerevisiae deletion strains, strain TSCII, stronger effect = lower value 0.953
active: S. cerevisiae deletion strains, locus YER123W, strain YCK3, stronger effect = lower value 0.59 | S. cerevisiae deletion strains, locus YGR092W, strain DBF2, stronger effect = lower value 0.342 | [2] 0.486 | S. cerevisiae deletion strains, locus YJL157C, strain FAR1, stronger effect = lower value 0.685 | S. cerevisiae deletion strains, locus YLR113W, strain HOG1, stronger effect = lower value 0.62 | S. cerevisiae deletion strains, locus YLR133W, strain CKI1, stronger effect = lower value 0.701 | S. cerevisiae deletion strains, locus YLR403W, strain SFP1, stronger effect = lower value 0.639 | S. cerevisiae deletion strains, locus YML070W, strain DAK1, stronger effect = lower value 0.651 | S. cerevisiae deletion strains, locus YMR205C, strain PFK2 (second series), stronger effect = lower value 0.741 | S. cerevisiae deletion strains, locus YNL020C, strain ARK1, stronger effect = lower value 0.684 | S. cerevisiae deletion strains, locus YOL136C, strain PFK27, stronger effect = lower value 0.537 | S. cerevisiae deletion strains, locus YOR061W, strain CKA2, stronger effect = lower value 0.58 | S. cerevisiae deletion strains, locus YPL256C, strain CLN2, stronger effect = lower value 0.558
